Rows were chosen to be rich in hits. Some 2.1% of all compounds tested hit in one or more screens of this group.
ROS inducer: raises reactive oxygen species in U2OS cancer cells; U2OS ROS induction, H2DCF-DA fluorescence; ROS induction (% of piperlongumine), % at 10 µM; actives 2% (n = 46,000); in the data active = ROS induction above about 79%, passing the limit was not always enough;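 also: 0% = DMSO vehicle median and 100% = reference compound median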
YB-1 expr inh: YB-1 expression inhibition | U2OS, qRT-PCR YB-1 vs CDIP delta delta Cp, 16 h; stronger effect = higher value; zero = DMSO, each unit about twofold | AID 434959 | delta delta Cp (YB-1 minus CDIP) (test concentration not listed) | actives 0.37% (n = 30,000);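 active = delta delta Cp rounded down to an integer at or above 3, about 3 SD of DMSO wells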;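 also: higher means less YB-1 transcript or more CDIP transcript relative to DMSO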
* hit, by the source's call; nt = no result shown.

SMILES	ROS inducer	YB-1 expr inh
COc1ccc(OCC(=O)NCc2ccco2)cc1	-8.7	nt
COc1ccc(-c2cc(-c3ccccc3)nc(SCC(=O)N3CCCCC3)c2C#N)cc1	54.4	nt
CCC(C)NC(=O)Cc1ccc(OC)cc1 (stereo unspecified)	-11.2	nt
O=c1c2ccccc2n2c(-c3ccsc3)nnc2n1Cc1ccccc1	5.5	nt
COc1ccc(S(=O)(=O)Nc2cccc3c2O[C@H](CN(C)Cc2ccc(Oc4ccccc4)cc2)[C@H](C)CN([C@@H](C)CO)C3=O)cc1	110.0*	0.434
COc1ccc(S(=O)(=O)Nc2cccc3c2O[C@H](CN(C)Cc2ccc(Cl)c(Cl)c2)[C@@H](C)CN([C@H](C)CO)C3=O)cc1	4.6	-0.0351
C[C@H](CO)N1C[C@H](C)[C@H](CN(C)Cc2ccc(-c3ccccc3)cc2)Oc2ccc(NC(=O)Cc3cn(C)c4ccccc34)cc2CC1=O	1.8	-0.076
C[C@H]1CN([C@@H](C)CO)C(=O)c2cccc(NC(=O)Nc3cccc4ccccc34)c2O[C@H]1CN(C)S(=O)(=O)c1ccc(F)cc1	-4.1	-0.22
COc1ccc(NC(=O)Nc2ccc3c(c2)CC(=O)N([C@@H](C)CO)C[C@H](C)[C@H](CN(C)S(=O)(=O)c2ccc(F)cc2)O3)cc1	96.6*	0.347
CCOC(=O)c1csc(-c2cccs2)n1	-0.9	nt
CCOC(=O)c1c2c(n3ccccc13)C(=O)c1ccccc1C2=O	209.9*	nt
O=C(Nc1ncnc2oc(-c3ccccc3)c(-c3ccccc3)c12)c1ccccc1	57.7	nt
C[C@@H]1CN([C@H](C)CO)C(=O)c2cccc(NC(=O)NC3CCCCC3)c2O[C@@H]1CN(C)Cc1ccc(-c2ccccc2)cc1	101.3*	-0.21
C[C@H](CO)N1C[C@H](C)[C@H](CN(C)S(=O)(=O)c2cccs2)Oc2ncc(C#Cc3ccc(C(F)(F)F)cc3)cc2C1=O	110.1*	5.97*
C[C@H](CO)N1C[C@H](C)[C@H](CN(C)C(=O)Nc2ccc3c(c2)OCO3)Oc2ccc(NC(=O)Nc3cccc4ccccc34)cc2C1=O	79.0*	0.103
CCCCn1c(CCNC(=O)c2ccco2)nc2ccccc21	80.9*	nt
CCC(C)NC(=O)C1CCCN(S(=O)(=O)c2cccc3cccnc23)C1 (stereo unspecified)	-1.9	nt
COc1ccc(NC(=O)Nc2ccc3c(c2)CC(=O)N([C@@H](C)CO)C[C@H](C)[C@H](CN(C)S(=O)(=O)c2cn(C)cn2)O3)cc1	-5.9	-0.181
C=CCN1C(=O)NC(=O)/C(=C\c2cn(Cc3ccccc3)c3ccccc23)C1=O	155.1*	nt
COc1ccc(OC)c(N(CC(=O)Nc2cccc(Cl)c2Cl)S(C)(=O)=O)c1	-6.9	nt
C=CCN1C(=O)/C(=C/c2cn(C(C)CC)c3ccccc23)C(=O)NC1=S (stereo unspecified)	64.6	-0.292
COc1ccc(N=c2cc(-c3ccc(OC)cc3)oc3ccc(O)cc23)cc1	193.5*	nt
COc1cc2c(cc1OC)CN(C(=O)[C@H]1[C@@H]3C(=O)O[C@@H](c4ccccc4)[C@@H](c4ccccc4)N3[C@@H](c3ccc(OCCO)cc3)[C@]13C(=O)Nc1ccc(C#CC4=CCCCC4)cc13)CC2	61.0	-0.498
CNC[C@@H]1Oc2ccc(NC(=O)CCN3CCOCC3)cc2CC(=O)N([C@@H](C)CO)C[C@@H]1C	-7.9	0.185
COc1ccc(CC(=O)c2ccc(O)cc2O)cc1	2.5	0.153
SMILES	ROS inducer	YB-1 expr inh
C[C@@H]1CN([C@@H](C)CO)C(=O)c2cccc(NS(=O)(=O)c3ccc(F)cc3)c2O[C@H]1CN(C)Cc1ccc(Oc2ccccc2)cc1	31.3	0.607
Cc1cc(N2CCCC2)n2c(nc3ccccc32)c1C#N	13.5	nt
COc1ccc(C(=O)Cn2ccnc2C(=O)NCCc2ccc(Cl)cc2)cc1	30.3	nt
O=C(COc1ccccc1Cl)Nc1cccc(NC(=O)c2ccco2)c1	-5.6	nt
Cc1noc(C)c1S(=O)(=O)Nc1cccc2c1O[C@@H](CN(C)Cc1ccc(-c3ccccc3)cc1)[C@@H](C)CN([C@@H](C)CO)C2=O	-1.4	0.156
C(=NCc1ccc2c(c1)OCO2)c1cccnc1	-15.7	nt
COc1cccc(S(=O)(=O)N(C)C[C@@H]2Oc3ncc(C#Cc4ccc(C(F)(F)F)cc4)cc3C(=O)N([C@H](C)CO)C[C@@H]2C)c1	129.2*	0.711
[N-]=[N+]=NCc1ccccc1C[C@@]1(C(=O)NCC(O)CO)N=C(c2ccc(OCCCO)cc2)O[C@@H]1c1ccccc1 (stereo partly specified)	6.2	9.1*
CSc1cccc(NC(=O)CSc2ncccc2C(=O)OC(C)C)c1	6.6	nt
C[C@@H]1CN([C@H](C)CO)C(=O)CCCn2cc(nn2)CO[C@@H]1CN(C)S(=O)(=O)c1ccccc1	104.4*	0.0391
C[C@H](CO)N1C[C@H](C)[C@@H](CN(C)Cc2ccncc2)Oc2c(NC(=O)CCCCCC(=O)Nc3ccccc3N)cccc2C1=O	5.1	0.2
C[C@H](CO)N1C[C@H](C)[C@H](CN(C)C(=O)Nc2ccc3c(c2)OCO3)Oc2ccc(NS(=O)(=O)c3ccccc3)cc2CC1=O	-4.1	-0.228
C[C@H]1CN([C@@H](C)CO)C(=O)c2cccc(NS(=O)(=O)c3ccc(F)cc3)c2O[C@@H]1CN(C)Cc1ccc(Oc2ccccc2)cc1	104.4*	0.103
CCN(CC)c1ccc(-c2cc(C(=O)O)c3c(ccc4ccccc43)n2)cc1	439.5*	nt
CCC(Sc1nncn2c1cc1occc12)C(=O)Nc1ccccc1OC (stereo unspecified)	49.9	nt
O=C(O)CC1(Cc2nc(-c3ccc(Cl)cc3)no2)CCCC1	-1.7	nt
COc1cc(O)c2c(=O)cc(-c3ccc(OC)c(-c4c(O)cc(O)c5c(=O)cc(-c6ccc(O)cc6)oc45)c3)oc2c1	179.3*	-0.3
COC(=O)c1cc(O)cc(OC)c1C(=O)c1c(O)cc(C)cc1OC	-6.0	0.591
C[C@@H]1CN([C@H](C)CO)C(=O)c2cccc(NC(=O)C3CCOCC3)c2O[C@@H]1CN(C)C(=O)NC1CCCCC1	-12.5	10.9*
CCN(CC)C1=N/C(=C/c2ccccc2)C(=O)N1c1ccc(Cl)cc1	15.1	nt
C[C@@H]1CN([C@@H](C)CO)C(=O)c2cc(NC(=O)Nc3cccc4ccccc34)ccc2O[C@@H]1CN(C)Cc1ccc2c(c1)OCO2	-8.0	0.244
C[C@H]1CN([C@@H](C)CO)C(=O)CCCn2cc(nn2)CO[C@H]1CN(C)S(=O)(=O)c1ccccc1	-21.7	-0.0638
Cc1cc2nc(C)n(CCCNC(=O)NC34CC5CC(CC(C5)C3)C4)c2cc1C	11.5	nt
Cc1ccc(/C(N)=N/O)cc1	-16.2	nt
C[C@@H]1CCCCO[C@H](CN(C)C(=O)Nc2cccc3ccccc23)[C@@H](C)CN([C@H](C)CO)C(=O)c2cc(NS(=O)(=O)c3ccc(Cl)cc3)ccc2O1	88.9*	14.9*
C[C@H](CO)N1C[C@H](C)[C@H](CN(C)C(=O)Nc2ccc3c(c2)OCO3)Oc2ccc(NS(C)(=O)=O)cc2CC1=O	122.7*	0.124
C[C@@H]1CN([C@H](C)CO)C(=O)Cc2cc(NS(=O)(=O)c3ccc(F)cc3)ccc2O[C@@H]1CN(C)Cc1ccc2c(c1)OCO2	19.1	0.234
CCC(C(=O)N1c2ccccc2Sc2ccc(C(F)(F)F)cc21)N1C(=O)c2ccccc2C1=O (stereo unspecified)	15.5	nt
COc1ccc(-c2cc(-c3ccccc3)c(C#N)c(SCS(=O)Cc3ccccc3)n2)cc1 (stereo unspecified)	87.1*	nt
C[C@@H]1CCCCO[C@@H](CN(C)C(=O)Nc2ccccc2)[C@@H](C)CN([C@H](C)CO)C(=O)c2cc(NS(=O)(=O)c3cccs3)ccc2O1	9.3	0.288
